This excerpt belongs to a sample that is enriched for hits.
ERAP1 inh – blocks human ERAP1 aminopeptidase activity | recombinant ERAP1, Leu-AMC fluorescence, 60 min | inhibition, % at 10.7 µM | Q9NZ08 | hit rate 0.15% among 340,000;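 active = mean replicate inhibition of at least 30%, or all replicates individually reaching that 30% level; inactive = mean below 30% and not every replicate reaching it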;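 also: 0% = neutral control wells and 100% = L-leucinethiol positive control wells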
PDI inh – inhibitors of human protein disulfide isomerase. PDI insulin aggregation turbidity, A650, 90 min. inhibition, % at 10 µM. hit rate 0.052% among 350,000;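 active = mean inhibition across replicates of 30% or more, whatever share of single replicates reach that level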
HDAC3 inh – human HDAC3 inhibition. O15379. recombinant HDAC3, fluorogenic peptide/trypsin coupled, fluorescence. inhibition, % at 8.3 µM. hit rate 0.15% among 320,000. AID 2718; in the data active = inhibition above about 26%, passing the limit was not always enough
ERp5 block – blocks human ERp5 reductase activity on insulin | Q15084 | ERp5 insulin aggregation, absorbance 650 nm, 90 min | inhibition, % at 9.99 µM | hit rate 0.05% among 350,000;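 active = mean replicate inhibition above about 25%, with every replicate also reaching it, limit read from the data, passing the limit was not always enough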
SIRT5 block – sirtuin-5 (human) deacylase inhibition. hit rate 1.1% among 330,000. Purified SirT5, succinyl-peptide AMC, trypsin-coupled fluorescence. AID 652115. inhibition, % at 15 µM. Q9NXA8; in the data active = inhibition above about 15%
* hit, by the source's call; ? = inconclusive; nt = no result given; ! = not active in a repeat.

SMILES	ERAP1 inh	PDI inh	HDAC3 inh	ERp5 block	SIRT5 block
O=C(c1cc2cc(Cl)ccc2[nH]1)N1CCN(c2ccc(F)cc2)CC1	0	-12	-12	1	1
Cc1ccc(NC(=O)c2ccc(Br)o2)cc1S(=O)(=O)N(C)C	-3	3	6	5	0
CNC(=O)CSc1nnc(-c2ccco2)n1-c1ccccc1	0	4	-1	-1	101*
C[C@@H]1CN([C@@H](C)CO)C(=O)c2cc(NS(=O)(=O)c3ccccc3)ccc2O[C@@H](C)CCCCO[C@@H]1CN(C)S(=O)(=O)c1ccc(F)cc1	5	nt	nt	-2	22*
COc1ccc(C)cc1N(C)C(=O)Cc1c(C(=O)O)n(C)c2ccccc12	2	-41	1	5	29*
O=C(Cn1cnc2ccccc2c1=O)Nc1ccc(S(=O)(=O)N2CCCC2)cc1	0	1	1	2	16*
C[C@H](CO)N1C[C@H](C)[C@@H](CN(C)Cc2ccc(C(F)(F)F)cc2)Oc2c(NC(=O)c3ccc(-c4nccs4)cc3)cccc2C1=O	1	nt	nt	-1	5
O=S1(=O)N[C@@H](Cc2ccccc2)COc2cccc(N3CCCC3)c21	-7	nt	nt	3	23*
CCN(c1ccccc1)S(=O)(=O)c1ccc(OC)c(NC(=O)c2c(C)noc2C)c1	0	1	nt	27*	-3
CCn1c(=O)c(C(=O)CN2CCN(S(=O)(=O)c3ccc(C)cc3C)CC2)c(N)n(Cc2ccccc2)c1=O	2	-4	1	2	23*
CCOC(=O)CNC(=O)C12CC3CC(CC(C3)C1)C2	-4	-3	-1	-12	16*
C=CCn1c(SCC(=O)N2CC(C)OC(C)C2)nnc1-c1ccncc1 (stereo not drawn)	49*	4	7	-11	-6
COc1ccc(N=c2ssnc2Cl)cc1	nt	4	?	nt	nt
CO[C@@H]1CC[C@H]2CCOc3c(C#N)cccc3C(=O)N(C)C[C@@H](C)C(=O)N(C)C[C@@H]1O2	0	nt	nt	-1	0
Cc1noc(C)c1NC(=O)N(C)C[C@H]1Oc2c(NS(=O)(=O)c3ccc(F)cc3)cccc2C(=O)N([C@H](C)CO)C[C@@H]1C	2	nt	nt	-8	-12
Cc1ccc2nc(/C(C#N)=C/c3ccccc3C(=O)O)[nH]c2c1	-7	-2	0	-3	5
Cc1cccc(-c2ccc([C@H]3[C@@H](CO)N4C(=O)CN(C(=O)NC5CCCCC5)C[C@@H]34)cc2)c1	1	nt	nt	8	-3
C/C=C/c1ccc2c(c1)O[C@@H](CN(C)C(=O)c1ccc3c(c1)OCO3)[C@H](C)CN([C@@H](C)CO)S2(=O)=O	4	nt	nt	-3	0
O=C(N[C@H]1CC[C@@H](CCNS(=O)(=O)c2ccc(F)cc2)O[C@@H]1CO)C1CCC1	-2	nt	nt	-2	18*
C=CCC[C@H](Cc1ccc(F)cc1)C(=O)OC[C@@H](Cc1c[nH]c2ccccc12)NC(=O)[C@@H](CC=C)CC(=O)N(CCO)Cc1ccccc1	nt	-3	40*	1	nt
CCN(CC)S(=O)(=O)c1cc(NC(=O)c2ccc(-n3cncn3)c([N+](=O)[O-])c2)ccc1C	3	-5	8	25*	2
O=C(NCc1ccc(Cl)nc1)c1ccc2sc([C@@H]3O[C@H](CO)[C@H](O)[C@H](O)[C@H]3O)nc2c1	-2	3	nt	1	17*
Cc1ccc(S(=O)(=O)N(C)CCCC(=O)NC(C)(C)CO)cc1	-2	3	-1	-14	27*
C[C@@H]1CN([C@@H](C)CO)C(=O)c2cc(/C=C/c3ccccc3)cnc2O[C@@H]1CN(C)S(=O)(=O)c1ccc(F)cc1	1	14	nt	-1	32*!
CC(=O)N1CCCCN2[C@H](CO)[C@H](c3ccc(-c4cccc(C(=O)N(C)C)c4)cc3)[C@H]2C1	2	nt	nt	1	1
SMILES	ERAP1 inh	PDI inh	HDAC3 inh	ERp5 block	SIRT5 block
C#CCOC(=O)c1ccccc1C(=O)OCC#C	nt	-3	-3	nt	nt
CSc1ccccc1NC(=O)COC(=O)CCC(=O)c1ccc(F)cc1	-3	-5	4	1	20*
COc1ccccc1N1CCN(CC(=O)Nc2c(C)n(C)n(-c3ccccc3)c2=O)CC1	-4	-1	-2	-3	29*
N#Cc1cccc(NC(=O)CSc2nnc(-c3n[nH]c4ccccc34)o2)c1	0	1	-15	-3	-1
COc1ccccc1CNC(=O)C1CCC(CNS(=O)(=O)c2ccc(F)cc2)CC1 (stereo not drawn)	-2	-12	-4	6	21*
CN(C(=O)CC1C(=O)NCCN1Cc1ccccc1C(F)(F)F)C1CCOCC1 (stereo not drawn)	-3	-6	-10	5	32*
C[C@H]1CN([C@@H](C)CO)C(=O)c2c(c3ccccc3n2C)-c2ccccc2CO[C@@H]1CN(C)C(=O)c1cc(Cl)cc(Cl)c1	-1	nt	nt	0	1
Cc1cccc(-c2noc(CN(C)C(=O)c3ccco3)n2)c1	-3	1	-1	2	52*
C[C@@H]1CN([C@@H](C)CO)C(=O)c2c(c3ccccc3n2C)-c2ccccc2CO[C@@H]1CN(C)C(=O)[C@H](C)c1ccccc1	-5	nt	nt	-5	20*
COc1cccc(CN(C)C(=O)c2ccc(S(=O)(=O)Nc3ccccc3F)cc2)c1OC	6	-4	nt	-1	0
CSc1ncc(C(=O)Nc2ccccc2F)c(-c2ccccc2)n1	1	-1	-9	-1	1
Cc1oc2c(c(C)cc3oc(=O)c(CC(=O)N[C@@H](CC(C)C)C(=O)O)c(C)c32)c1C	15	6	-7	0	-4
CN(C)S(=O)(=O)n1cc(/C=C(\NC(=O)c2ccccc2)C(=O)NCCCn2ccnc2)c2ccccc21	-2	0	5	-14	-3
CN1CCN(C(=O)C[C@@H]2CC[C@H]3[C@@H](COc4ccc(NC(=O)C5CCCC5)cc4C(=O)N3C)O2)CC1	0	nt	nt	3	-2
CC(=O)N(C)C[C@@H]1Oc2ncc(C#Cc3cccc(F)c3)cc2C(=O)N([C@H](C)CO)C[C@H]1C	2	nt	nt	5	21*
COC(=O)c1ccc2nc(-c3ccccc3)c(Cc3ccc(C)cc3)n2c1	0	nt	nt	8	-6
CC(C(=O)Nc1cccc(S(=O)(=O)N2CCOCC2)c1)N1CCN(c2ccc(F)cc2)CC1 (stereo not drawn)	3	0	-5	12	16*
